The nature of assay [1]: Nuclear factor erythroid 2-related factor 2/antioxidant responsive element (Nrf2/ARE) small molecule agonists: qHTS cell viability counter screen in human keratinocytes (AID 1919968; active means well fitted curve in the direction sought with a large enough effect in the repeat runs; an effect the other way counts as inactive or inconclusive; further: nearly all actives have a fitted effect of over 55% in size). In a few lines:
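Stably transfected HaCaT (KeratinoSens), 1,500/well. Test agents in DMSO were applied for 23 h, 37 C/5% CO2. CellTiter-Fluor was incubated 1 h before the fluorescence read.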

Assay [2] can be described thus: Nuclear factor erythroid 2-related factor 2/antioxidant responsive element (Nrf2/ARE) small molecule agonists: luciferase reporter gene qHTS assay in human keratinocytes (AID 1919969). Further: nearly all actives have a fitted effect of over 35% in size.
Assay [3] deals with Gonadotropin-releasing hormone receptor (Homo sapiens) (UniProt P30968). The assay can be described thus: Human gonadotropin-releasing hormone receptor (GnRHR) small molecule agonists, calcium flux assay in GnRHR-HEK293 cells (AID 1920063). Further: nearly all actives have a fitted effect of over 35% in size. The essentials:
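Stable human GnRHR HEK293 line. 18 h plating, then calcium dye for 1 h at 37 C. Agonist-mode compound addition from DMSO stocks; fluorescence monitored 3 min.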

The target of assay [4] is KiSS-1 receptor (Homo sapiens) (UniProt Q969F8). The assay can be described thus: Human kisspeptin (KISS1R) small molecule agonists, calcium flux assay in KISS1R-HEK293 cells (AID 1920064; active means well fitted curve in the direction sought with a large enough effect in the repeat runs; an effect the other way counts as inactive or inconclusive). In a few lines: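 After overnight (18 h) culture at 37 C/5% CO2, human KISS1R-HEK293 cells received calcium dye for 1 h, then test compound; emission at 540 nm (excitation 480 nm) was tracked for 3 min.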

A short description of assay [5]: G protein-coupled receptor (GPCR) small molecule agonists, calcium flux assay: HEK293 wild type cell line counter screen (AID 1920065). The essentials:
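Following 18 h incubation at 37 C/5% CO2, plates got calcium dye for 1 h; compounds, ATP or DMSO were then pinned in and fluorescence followed kinetically (480/540 nm).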

Assay [6] can be described thus: p53 small molecule agonists, cell-based qHTS assay with rat liver microsomes (AID 1963578). In a few lines:
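Read-out is beta-lactamase reporter fluorescence (LiveBLAzer, 2 h, room temperature, dark) in p53RE-bla cells treated 16 h at 37 C with compound, rat liver microsomes and NADPH, both 0.5 mg/mL final.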

Assay [7] in a line: p53 small molecule agonists, cell-based qHTS assay with human liver microsomes: qHTS cell viability counter screen (AID 1963579). Further: nearly all actives have a fitted effect of over 45% in size. In a few lines:
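Cells carrying the p53 response-element beta-lactamase reporter are treated for 16 h at 37 C with test compounds in the presence of human liver microsomes and NADPH (both 0.5 mg/mL final); ATP-based CellTiter-Glo luminescence then reports viability.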

The nature of assay [8]: p53 small molecule agonists, cell-based qHTS assay with rat liver microsomes: qHTS cell viability counter screen (AID 1963580). Further: nearly all actives have a fitted effect of over 45% in size. In a few lines:
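Luminescent ATP readout (CellTiter-Glo, 30 min at room temperature) reports viability of p53RE-bla HCT-116 cells after 16 h at 37 C with test compounds under metabolic activation by rat liver microsomes and NADPH at 0.5 mg/mL final each.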

Assay [9] can be described thus: p53 small molecule agonists, cell-based qHTS assay: qHTS cell viability counter screen (AID 1963581). Further: nearly all actives have a fitted effect of over 45% in size. In a few lines:
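qHTS counter screen: 16 h compound exposure at 37 C of p53RE-bla HCT-116 cells (4,000 per well, seeded 5 h prior), cell viability by ATP luminescence.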

The nature of assay [10]: p53 small molecule agonists, cell-based qHTS assay (AID 1963582; active means well fitted activation curve with a large enough effect in the signal ratio in the repeat runs, not every such curve was filed as active; the % refers to the signal ratio). The essentials:
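Measured: fluorescence from cleaved LiveBLAzer substrate. System: p53RE-bla cells, 16 h compound treatment at 37 C, 2 h substrate step at room temperature.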

Assay [11] deals with 5-hydroxytryptamine receptor 2A (Homo sapiens) (UniProt P28223). The assay can be described thus: 5-hydroxytryptamine receptor 2A (HTR2A) small molecule agonists, cell-based qHTS assay (AID 1963587). Further: nearly all actives have a fitted effect of over 30% in size. In a few lines: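 HTR2A-CHO cells, plated 18 h at 37 C/5% CO2, dye-loaded 1 h at 37 C; compounds in DMSO added by pin tool (agonist mode). Intracellular calcium flux read as kinetic fluorescence on FDSS over 2 min at 1 s intervals.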

Assay [12] has as its target Muscarinic acetylcholine receptor M1 (Homo sapiens) (UniProt P11229). The assay can be described thus: Cholinergic receptor muscarinic 1 (CHRM1) small molecule antagonists, cell-based qHTS assay (AID 1963588). Further: nearly all actives have a fitted effect of over 40% in size. Further: potency means the concentration at half of the fitted maximal effect. In a few lines: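 Compounds were tested at 15 concentrations in three independent runs. Dye-loaded CHRM1-CHO cells were exposed 5 min at room temperature before stimulation by acetylcholine added at 50nM. Intracellular calcium was read kinetically on FDSS for 3 min.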

For assay [13] the target is unchanged. The assay can be described thus: Cholinergic receptor muscarinic 1 (CHRM1) small molecule agonists, cell-based qHTS assay (AID 1963589). Further: nearly all actives have a fitted effect of over 35% in size. In a few lines: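 Kinetic fluorescence (1 s intervals) of calcium-sensitive dye in human M1 CHO cells after compound addition; cells pre-incubated 18 h at 37 C/5% CO2 and dye-loaded 1 h.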
A short description of assay [14]: cAMP Responsive Elements (CRE) small molecule agonists, cell-based qHTS assay (AID 1963590). The essentials: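 Test agents in DMSO were incubated 3 h at 37 C/5% CO2 with CRE-bla HEK 293T cells seeded 18 h earlier; LiveBLAzer B/G FRET substrate was added and read after 2 h at room temperature.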
Assay [15] in a line: cAMP Responsive Elements (CRE) small molecule antagonists, cell-based qHTS assay (AID 1963591; active means well fitted inhibition curve with a large enough effect in the signal ratio in the repeat runs, not every such curve was filed as active; the % refers to the signal ratio). In a few lines: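 Reporter line CRE-bla HEK 293T in dialyzed-FBS DMEM; cells preincubated 18 h, treated 3 h with compound plus NKH477 (0.25 uM final); LiveBLAzer FRET, 2 h RT.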
Assay [16] addresses Beta-2 adrenergic receptor (Homo sapiens) (UniProt P07550). The assay can be described thus: Adrenergic beta2 receptor (ADRB2) small molecule antagonists, cell-based qHTS assay (AID 1963592). Further: series mostly up to about 92 µM; nearly all actives have a fitted effect of over 50% in size. In a few lines: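 Assay format: CHO-ADRB2 cells, 18-20hr seeding at 37C/5% CO2, then compound plus 1nM isoproterenol agonist mix for 0.5hr RT. Homogeneous time-resolved fluorescence cAMP detection after 1hr, expressed as 665/615 nm ratio.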

For assay [17] the target is unchanged. The assay can be described thus: Adrenergic beta2 receptor (ADRB2) small molecule agonists, cell-based qHTS assay (AID 1963593).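 Further: CHO cells stably overexpressing human ADRB2.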 In a few lines:
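CHO cells stably over-expressing ADRB2 were plated overnight at 37C, then dosed with compounds plus a stimulation mix containing 100uM IBMX and 25uM Ro-20-1724 for 0.5hr at room temperature. cAMP was measured by HTRF competition, 1hr.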

The target in assay [18] is D(2) dopamine receptor (Homo sapiens) (UniProt P14416). The assay can be described thus: Dopamine D2 receptor (DRD2) small molecule agonists, cell-based qHTS assay (AID 1963594). Further: nearly all actives have a fitted effect of over 35% in size. In a few lines: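 HEK293 cells stably expressing DRD2 were cultured 24 h at 37 C, then given Ro20-1724 (0.1 mM final) and compounds for 10 min at room temperature. NKH477 (200nM) was then added for 30 min. cAMP was read by HTRF.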

Assay [19] shares this target. The assay can be described thus: Dopamine D2 receptor (DRD2) small molecule antagonists, cell-based qHTS assay (AID 1963595; active means well fitted inhibition curve with a large enough effect in the signal ratio in the repeat runs, with a control signal flat; the % refers to the signal ratio). In a few lines: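 Stable D2 receptor HEK293 line, 24 h after seeding. Compound preincubated 10 min, then quinpirole (12 nM) with forskolin analogue NKH477 (200 nM), 30 min, room temperature. Detection by time-resolved FRET of cAMP.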
Assay [20] deals with 5-hydroxytryptamine receptor 2A (Homo sapiens) (UniProt P28223). The assay can be described thus: 5-hydroxytryptamine receptor 2A (HTR2A) small molecule antagonists, cell-based qHTS assay (AID 1963586). Further: nearly all actives have a fitted effect of over 45% in size. In a few lines: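 CHO cells stably expressing human HTR2A were plated for 18 h at 37 C, then loaded with calcium dye for 1 h. Compounds were preincubated 5 min at room temperature before DOI (4 nM solution) was added. Kinetic fluorescence was read for 3 min.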

Unmarked numbers belong to inactive results. Records with an inconclusive call do not appear. The source made the active and inactive calls. Unless noted, the call rests on the fitted dose curve.

Sequence of 5-hydroxytryptamine receptor 2A (Homo sapiens) (P28223 whole entry, looked up): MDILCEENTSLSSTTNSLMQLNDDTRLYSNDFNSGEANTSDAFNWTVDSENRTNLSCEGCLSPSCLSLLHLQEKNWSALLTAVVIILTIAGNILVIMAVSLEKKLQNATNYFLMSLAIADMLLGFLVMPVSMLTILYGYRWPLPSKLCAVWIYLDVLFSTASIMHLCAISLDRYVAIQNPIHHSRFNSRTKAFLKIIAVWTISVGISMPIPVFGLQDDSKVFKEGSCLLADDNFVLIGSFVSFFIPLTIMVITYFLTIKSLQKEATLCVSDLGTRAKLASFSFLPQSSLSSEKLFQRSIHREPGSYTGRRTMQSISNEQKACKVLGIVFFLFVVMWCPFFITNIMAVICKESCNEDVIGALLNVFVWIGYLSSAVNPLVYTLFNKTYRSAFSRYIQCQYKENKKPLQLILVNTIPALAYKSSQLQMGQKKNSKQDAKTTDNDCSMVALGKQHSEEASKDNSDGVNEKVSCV
Sequence of D(2) dopamine receptor (Homo sapiens) (P14416 whole entry, looked up): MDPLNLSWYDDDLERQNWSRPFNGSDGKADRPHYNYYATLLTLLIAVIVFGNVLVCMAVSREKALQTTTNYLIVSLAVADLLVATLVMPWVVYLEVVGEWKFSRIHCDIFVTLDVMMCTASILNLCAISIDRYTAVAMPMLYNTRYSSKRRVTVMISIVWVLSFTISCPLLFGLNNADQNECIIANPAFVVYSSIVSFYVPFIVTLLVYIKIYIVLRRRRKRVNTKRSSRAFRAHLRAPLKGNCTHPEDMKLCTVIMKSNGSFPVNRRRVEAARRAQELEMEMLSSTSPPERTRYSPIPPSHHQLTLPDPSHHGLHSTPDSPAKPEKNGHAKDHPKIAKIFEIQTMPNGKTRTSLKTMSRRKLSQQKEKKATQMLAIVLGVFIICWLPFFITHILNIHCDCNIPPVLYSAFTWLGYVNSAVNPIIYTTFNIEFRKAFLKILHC
Sequence of Beta-2 adrenergic receptor (Homo sapiens) (P07550 whole entry, looked up): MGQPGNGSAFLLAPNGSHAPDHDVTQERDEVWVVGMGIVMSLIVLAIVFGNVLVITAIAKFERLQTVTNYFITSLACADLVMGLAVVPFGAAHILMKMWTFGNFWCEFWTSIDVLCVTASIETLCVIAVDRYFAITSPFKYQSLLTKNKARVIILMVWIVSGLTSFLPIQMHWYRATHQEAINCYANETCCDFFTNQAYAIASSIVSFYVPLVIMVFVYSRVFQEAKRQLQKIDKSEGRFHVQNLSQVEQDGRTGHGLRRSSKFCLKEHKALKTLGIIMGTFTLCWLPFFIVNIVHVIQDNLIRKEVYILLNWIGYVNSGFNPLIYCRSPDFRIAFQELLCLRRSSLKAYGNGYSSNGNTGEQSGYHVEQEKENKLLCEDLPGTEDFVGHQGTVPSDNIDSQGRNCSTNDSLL
Sequence of Muscarinic acetylcholine receptor M1 (Homo sapiens) (P11229 whole entry, looked up): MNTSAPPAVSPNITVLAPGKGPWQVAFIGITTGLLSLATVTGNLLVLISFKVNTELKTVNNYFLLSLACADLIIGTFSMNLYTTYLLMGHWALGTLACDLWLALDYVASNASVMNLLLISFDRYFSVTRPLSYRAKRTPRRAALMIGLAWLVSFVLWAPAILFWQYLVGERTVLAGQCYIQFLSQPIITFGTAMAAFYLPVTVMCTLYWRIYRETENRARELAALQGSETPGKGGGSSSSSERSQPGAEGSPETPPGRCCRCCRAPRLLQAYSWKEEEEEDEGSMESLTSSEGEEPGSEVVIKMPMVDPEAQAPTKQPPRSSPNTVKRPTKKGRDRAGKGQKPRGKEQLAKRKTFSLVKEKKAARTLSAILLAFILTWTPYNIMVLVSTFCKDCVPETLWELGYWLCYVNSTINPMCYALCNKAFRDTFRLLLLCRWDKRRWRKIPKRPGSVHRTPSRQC
Sequence of Gonadotropin-releasing hormone receptor (Homo sapiens) (P30968 whole entry, looked up): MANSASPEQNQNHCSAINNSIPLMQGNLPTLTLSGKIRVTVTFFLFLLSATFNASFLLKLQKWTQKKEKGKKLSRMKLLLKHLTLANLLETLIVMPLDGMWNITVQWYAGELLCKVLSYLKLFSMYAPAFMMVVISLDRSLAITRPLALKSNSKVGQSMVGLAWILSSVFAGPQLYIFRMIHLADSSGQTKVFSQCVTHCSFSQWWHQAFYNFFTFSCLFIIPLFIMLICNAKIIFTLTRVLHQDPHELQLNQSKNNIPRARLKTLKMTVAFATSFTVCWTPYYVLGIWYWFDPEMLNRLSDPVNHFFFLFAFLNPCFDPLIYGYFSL
Sequence of KiSS-1 receptor (Homo sapiens) (Q969F8 whole entry, looked up): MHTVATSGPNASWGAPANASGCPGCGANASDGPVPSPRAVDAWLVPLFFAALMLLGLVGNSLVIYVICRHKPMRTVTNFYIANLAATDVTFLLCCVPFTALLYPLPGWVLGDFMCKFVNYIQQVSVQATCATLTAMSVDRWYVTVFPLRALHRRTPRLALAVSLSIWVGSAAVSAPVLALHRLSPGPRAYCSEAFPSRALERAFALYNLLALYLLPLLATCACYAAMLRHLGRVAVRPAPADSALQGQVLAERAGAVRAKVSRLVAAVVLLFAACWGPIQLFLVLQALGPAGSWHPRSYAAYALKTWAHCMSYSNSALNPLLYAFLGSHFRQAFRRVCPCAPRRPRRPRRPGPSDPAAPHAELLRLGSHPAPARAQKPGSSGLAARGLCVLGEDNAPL

In the case of `O=P(O)(O)OCC(O)CO` (centres undefined), the Potency result in assay [1], in [2], in assay [3], in [6], in assay [7] and in assay [8] was “inactive” in each case. The Potency result in [9], in [10], in assay [11], in assay [12], in [13] and in assay [14] was “inactive” throughout. Moreover, the Potency entry in assay [15], in [16], in assay [17], in [18] and in assay [19] was “inactive” each time. In addition, the outcome in assay [4] and in [5] was inactive.
As for `COc1cc(OC)nc(NC(=O)NS(=O)(=O)Nc2ccccc2C(=O)N(C)C)n1`, the Potency result in assay [1], in [2], in assay [3], in [6], in assay [7] and in assay [8] was “inactive” each time. For the same molecule, the Potency entry in assay [9], in assay [10], in [20], in assay [11], in assay [12] and in [13] was “inactive” each time. For the same molecule, the Potency entry in [15], in assay [18] and in assay [19] was “inactive” in each case. For the same molecule, the result in assay [4] and in assay [5] was inactive.
Regarding `CCCCCCCCCCCC(=O)Cl`, the Potency result in assay [1], in [2], in [3], in assay [6], in assay [7] and in assay [9] was “inactive” throughout. The Potency result in assay [20], in assay [11], in assay [13], in assay [14], in [15] and in assay [16] was “inactive” each time. Moreover, the Potency result in assay [17], in [18] and in assay [19] was “inactive” in each case. Moreover, the result in assay [4] and in assay [5] was inactive.
Turning to `Cc1ccccc1C#N`, the Potency entry in [1], in assay [2], in assay [3], in [6], in assay [8] and in assay [9] was “inactive” throughout. For the same molecule, the Potency entry in assay [10], in assay [20], in [11], in [14], in assay [15] and in [16] was “inactive” in each case. For the same molecule, the Potency entry in assay [17], in [18] and in [19] was “inactive” in each case. The result in assay [4] and in assay [5] was inactive.
`CC=C(Cl)Cl`: the Potency entry in assay [1], in [2], in assay [3], in assay [6], in [7] and in [8] was “inactive” each time. Also, the Potency result in assay [10], in assay [20], in assay [11], in [13], in [14] and in [15] was “inactive” each time. Besides, the Potency result in assay [16], in assay [18] and in assay [19] was “inactive” in each case. The outcome in assay [4] and in assay [5] was inactive.
Turning to `COc1c(N2C[C@@H]3CCCN[C@@H]3C2)c(F)cc2c(=O)c(C(=O)O)cn(C3CC3)c12`, the Potency entry in [1], in [2], in assay [3], in [6], in assay [7] and in [8] was “inactive” each time. Further, the Potency result in assay [10], in assay [20], in [11], in assay [13], in [14] and in [15] was “inactive” each time. In addition, the Potency result in assay [19] was “inactive”. Moreover, the outcome in assay [4] and in assay [5] was inactive. Besides, in [12], the Potency was 6.5 µM (active).
On to `CCOC(=O)c1cnc2c(cnn2CC)c1NN=C(C)C`, for which the Potency entry in assay [1], in assay [2], in assay [3], in assay [6], in assay [7] and in [9] was “inactive” throughout. The Potency result in assay [10], in assay [11], in assay [12], in [14], in assay [16] and in [18] was “inactive” in each case. In addition, the outcome in assay [4] and in assay [5] was inactive.
With `Cc1nc(-c2ccc(Cl)cc2)oc1COC(C)(C)C(=O)O`, the Potency entry in assay [1], in assay [2], in assay [3], in assay [6], in [8] and in assay [10] was “inactive” in each case. For the same molecule, the Potency entry in assay [20], in [11], in assay [12], in [13], in assay [15] and in [16] was “inactive” throughout. Besides, the Potency result in [17], in [18] and in assay [19] was “inactive” throughout. In addition, the result in assay [4] and in assay [5] was inactive.

For the origin of these results see PubChem BioAssay (Tox21).
